{"source": "PubChem BioAssay AID686996", "about": "(Broad Institute, 2013)", "note": "Several values for one entry are separate records, joined by “and”; a condition that tells them apart may be missing. Equal values may be shown once. In all, about 350,000 compounds went through this assay and about 1,900 (0.54%) were called active. The sample as a whole holds a higher share of actives than the screen did. Values without a mark were called inactive.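 Rule for the calls: active = mean inhibition across replicates at least about 35%, with every replicate also reaching that limit (limit read from the data); inconclusive = only one of the two criteria met; inactive = neither criterion met.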", "data": [{"molecular_target": "Caspase-6 (Homo sapiens) (UniProt P55212)", "sequence (P55212 24-179 limits assumed)": "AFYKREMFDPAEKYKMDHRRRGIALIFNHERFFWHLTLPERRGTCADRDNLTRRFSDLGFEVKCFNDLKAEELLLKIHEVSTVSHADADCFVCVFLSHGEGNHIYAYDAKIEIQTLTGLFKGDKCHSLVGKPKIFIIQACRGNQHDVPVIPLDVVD", "sequence (P55212 194-293 limits assumed)": "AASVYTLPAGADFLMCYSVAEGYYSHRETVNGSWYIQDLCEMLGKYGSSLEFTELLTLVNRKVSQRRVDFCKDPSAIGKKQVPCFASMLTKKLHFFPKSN", "assay": "inhibition of CASP6 peptide cleavage – biochemical, VEID-R110 fluorescence, single point, set 2, primary screen (AID 686996);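 note: 0% = median of neutral control wells and 100% = no fluorescence left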", "details": "purified caspase-6, Z-VEID-R110 cleavage fluorescence; at 12.5 µM; stronger effect = higher value", "values": [{"smiles": "O=C1NC(=O)N(CCc2ccc(F)cc2)C(=O)/C1=C/C=C/c1ccccc1", "inhibition": "-1.88%"}, {"smiles": "O=C(Cc1ccccn1)N1CCCCN2[C@H](C1)[C@H](c1ccc(-c3ccccc3F)cc1)[C@@H]2CO", "inhibition": "1.27%"}, {"smiles": "CC(C)CN1Cc2cc(N3CCCCC3)ccc2-n2nncc2C1", "inhibition": "-0.486%"}, {"smiles": "COc1ccc(CN2C(=O)NC(=O)/C(=C\\c3ccc(OC)c(OC)c3OC)C2=O)cc1", "inhibition": "4.46%"}, {"smiles": "COc1ccc(N2C(=O)/C(=C/c3ccco3)C(=O)NC2=S)cc1", "inhibition": "-1.07%"}, {"smiles": "COC(=O)[C@H]1[C@H](CO)[C@H]2Cn3c(ccc(C4=CCCC4)c3=O)[C@@H]1N2C(=O)CC1CC1", "inhibition": "2.1%"}, {"smiles": "COc1cccc(N2C(=O)NC(=O)/C(=C\\c3cn(C)c4ccccc34)C2=O)c1", "inhibition": "4.46%"}, {"smiles": "c1cc2c(c(NC3=NCCCS3)c1)CCCC2", "inhibition": "-1.96%"}, {"smiles": "COC(=O)[C@@H]1[C@@H](CO)[C@@H]2Cn3c(ccc(-c4cccc(C(=O)N(C)C)c4)c3=O)[C@H]1N2C(=O)NC(C)C", "inhibition": "0.335%"}, {"smiles": "Cc1cc(/C=C2/C(=O)NC(=O)N(Cc3ccco3)C2=O)c(C)n1-c1ccc(C(=O)O)cc1", "inhibition": "50.7% (active)"}, {"smiles": "COC1C(O)C(C)OC(OC2CCC3(C=O)C(CCC4C3CCC3(C)C(C5=CC(=O)OC5)CCC43O)C2)C1O", "note": "(stereo not given)", "inhibition": "0.09%"}, {"smiles": "CCOC(=O)[C@]12Cc3ccccc3[C@H]1N(C1CCCCC1)C(=O)c1cc(OC)ccc12", "inhibition": "1.66%"}, {"smiles": "CCOC(=O)[C@@H]1[C@@H]2NC(=O)N[C@@]1(C)Oc1ccccc12", "inhibition": "1.71% and -2.72%"}, {"smiles": "CCOC(=O)c1cccc(C2=C(CNC(=O)c3ccncc3)[C@H]3CC[C@@H](C2)N3Cc2ccccc2)c1", "inhibition": "0.927%"}, {"smiles": "O=C1NC(=O)N(Cc2ccco2)C(=O)/C1=C\\c1ccc(-c2ccc(F)cc2)o1", "inhibition": "73.9% (active)"}, {"smiles": "O=C1NC(=O)N(Cc2ccco2)C(=O)/C1=C\\c1cccn1CCOc1ccccc1", "inhibition": "61.1% (active)"}, {"smiles": "Brc1ccc2c(c1)CNCc1cnnn1-2", "inhibition": "-1.24%"}, {"smiles": "Cc1ccc(-n2c(C)cc(/C=C3\\C(=O)NC(=O)N(C)C3=O)c2C)cc1C", "inhibition": "12.1%"}, {"smiles": "Cc1ccccc1N1C(=O)NC(=O)/C(=C\\c2cc(C)n(C)c2C)C1=O", "inhibition": "3.93%"}, {"smiles": "COc1cccc(N2C(=O)NC(=O)/C(=C\\c3ccc([N+](=O)[O-])s3)C2=O)c1", "inhibition": "46% (active)"}, {"smiles": "COc1cc(OC)cc(C(=O)NCCN2CCC3(CC2)C(=O)NCN3c2ccccc2)c1", "inhibition": "-14.3%"}, {"smiles": "O=C1NC(=O)N(c2ccccc2)C(=O)/C1=C/c1ccc([N+](=O)[O-])s1", "inhibition": "49.9% (active)"}, {"smiles": "COC(=O)C1=C(c2ccccc2)C[C@@H]2CC[C@H]1N2C(=O)NCc1ccco1", "inhibition": "2.09%"}, {"smiles": "COC(=O)[C@H]1[C@H](CO)[C@H]2Cn3c(cccc3=O)[C@H]2N1CC1CC1", "inhibition": "1.75%"}, {"smiles": "O=C(Cc1ccccn1)N1CCCCN2[C@@H](CO)[C@@H](c3ccc(C#Cc4ccccc4)cc3)[C@@H]2C1", "inhibition": "-4%"}, {"smiles": "O=C1NCN(c2ccccc2)C12CCN(C(c1cccs1)c1nnnn1C1CCCCC1)CC2", "note": "(stereo not given)", "inhibition": "0.584%"}, {"smiles": "COC(=O)C1=C(c2ccc3ccccc3c2)C[C@@H]2CC[C@H]1N2C(=O)NCCO", "inhibition": "-0.313%"}, {"smiles": "COC(=O)C1=C(c2ccc(C(C)=O)cc2)C[C@@H]2CC[C@H]1N2C(=O)NCCNC(C)=O", "inhibition": "35.3% (active)"}, {"smiles": "O=C(O)COc1ccccc1/C=C1\\C(=O)NC(=O)N(CCC2=CCCCC2)C1=O", "inhibition": "9.11%"}, {"smiles": "Cc1c(C(=O)O)cccc1-n1c(C)cc(/C=C2\\C(=O)NC(=O)N(c3ccc4c(c3)OCO4)C2=O)c1C", "inhibition": "26.5%"}]}]}
